PubChem BioAssay (NCI)
The panel holds about 83,000 compounds, 20% with a hit somewhere; the sample as a whole holds those more often.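 Testing used 96-well plates and a 48-hour single-concentration exposure. Example: -40 means 40% of the starting cells died.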 A number with no mark means an inactive call. The source made the active and inactive calls. How the source made its calls: active means growth percent below 10; inactive means the rest.

system: SF-268 CNS; test: NCI-60 one-dose screen, 48 h (100 = growth as untreated, 0 = no growth, -100 = all killed); conditions: 10 µM unless noted

Question: With CCOC(=O)[C@H](CSSc1ncnc2cc[nH]c12)NC(=O)[C@@H](C)c1ccc2cc(OC)ccc2c1 as the compound, how does the growth read?
Answer: The growth was 33.1%.

Question: For CC(C)C[C@H](NC(=O)Cn1ccc(NCc2ccccc2)cc1=O)B(O)O, which growth is on record?
Answer: The growth was 3.08% (active).

Question: For COc1ccc(C(=O)c2cc(OC)c(OC)c(OC)c2)cc1/C=C/C(=O)c1ccc(O)cc1, which growth is on record?
Answer: The growth was 12.8%.

Question: With Cc1cccc(NC(=O)c2sc3nc4c(cc3c2N)CCC4)c1C as the compound, how does the growth read?
Answer: Its growth is 35.1%.

Question: COc1cc(-c2cc(/C=C3\CCCCC3=O)[nH]n2)cc(OC)c1OC was tested. Which growth did it give?
Answer: Its growth is 96.8%.

Question: Which growth does the source give for COc1cccc(C2CC(=O)Nc3c2c(C)nn3-c2nc3ccccc3[nH]2)c1OC (stereo not drawn) here?
Answer: Its growth is 76.4%.

Question: For CCNC(=O)C1CCCN1C(=O)C(CCCN=C(N)N)NC(=O)C(CC(C)C)NC(=O)C(CC(C)C)NC(=O)C(Cc1ccc(O)cc1)NC(=O)C(CO)NC(=O)C(Cc1c[nH]c2ccccc12)NC(=O)C(Cc1cnc[nH]1)NC(=O)C1CCC(=O)N1 (stereo not drawn), which growth is on record?
Answer: The growth was 100%.

Question: COc1ccc(-c2nc3sccn3c2-c2ccnc(NCCCNS(=O)(=O)c3ccc(F)cc3)n2)cc1 was tested. Which growth did it give?
Answer: Its growth is 17.2%.

Question: With CCCCCC(=O)OCc1ccccc1 as the compound, how does the growth read?
Answer: The growth was 97.2%.

Question: How did the growth turn out when CN(C)c1nc(N)c(N=O)c(N)n1 was run?
Answer: The growth was 110%.

Question: COc1ccc(Cn2cc(COc3cc(/C=C/C(=O)c4cc(OC)c(OC)c(OC)c4)ccc3OC)nn2)cc1 was tested. Which growth did it give?
Answer: The growth was 94.6%.

Question: With CCOC(=O)C(Cc1ccccc1)n1c(O)c(C=Nc2ccc(C(=O)OCCN(CC)CC)cc2)sc1=O (stereo not drawn) as the compound, how does the growth read?
Answer: The growth was 97.2%.

Question: Which growth does the source give for COc1cc(Cn2c(SCC(=O)Nc3ccc(Cl)cc3)nc3ccccc3c2=O)cc(OC)c1OC here?
Answer: The growth was 46.5%.

Question: Which growth does the source give for Cc1ccc(S(=O)(=O)NCCCNc2nccc(-c3c(-c4ccccc4)nc4sccn34)n2)cc1 here?
Answer: The growth was 38.6%.

Question: For Cc1cc(-c2ccccc2)c(C)n1Cc1ccc(Cl)cc1, which growth is on record?
Answer: Its growth is 58.5%.

Question: How did the growth turn out when CN(C)c1ccc(C2CC(c3ccccc3)=NN2/C=C2\SC(=O)NC2=O)cc1 (stereo not drawn) was run?
Answer: Its growth is 90.9%.

Question: C=C1C(=O)O[C@H]2[C@H]1CC/C(COC(=O)NCCc1ccc(OC)cc1)=C\CC[C@@]1(C)O[C@@H]21 was tested. Which growth did it give?
Answer: Its growth is 45.9%.

Question: With O=C(CCCn1c(=O)c2sc3ccccc3c2n2nnc(-c3ccccc3)c12)NCCc1cnc[nH]1 as the compound, how does the growth read?
Answer: Its growth is -1.01% (active).

Question: For O=C1c2ccccc2C(=O)c2c1oc1oc3c(c(=O)c21)c(=O)n(-c1ccccc1)c1ccccc31, which growth is on record?
Answer: The growth was 34.3%.

Question: With COc1ccc(Cn2c(SC)nc(=O)n(Cc3ccc(Cl)cc3)c2=O)cc1 as the compound, how does the growth read?
Answer: Its growth is 94.1%.

Question: COc1cc(CNC(=O)CCSc2nc3ccccc3c(=O)n2Cc2cc(OC)c(OC)c(OC)c2)cc(OC)c1OC was tested. Which growth did it give?
Answer: The growth was 50.4%.

Question: Which growth does the source give for O=C(COc1ccccc1)N1N=C(c2ccc(Cl)cc2)CC1c1c[nH]c2ccccc12 (stereo not drawn) here?
Answer: The growth was 71.9%.

Question: Which growth does the source give for CC(=O)n1cc([C@H]2CC[C@H](c3cn(C(C)=O)c4ccccc34)c3c2[nH]c2ccccc32)c2ccccc21 here?
Answer: The growth was 76.9%.

Question: How did the growth turn out when CCN(CC)CCCC(C)N=c1cc(Nc2cc(=NC(C)CCCN(CC)CC)c3cc(OC)ccc3o2)oc2ccc(OC)cc12 (stereo not drawn) was run?
Answer: Its growth is -32.1% (active).

Question: Which growth does the source give for CC1(C)OC2COC3(C(=O)O)OC(C)(C)OC3C2O1 (stereo not drawn) here?
Answer: The growth was 95.9%.

Question: How did the growth turn out when Cc1ccc(Cn2c(-c3nonc3N)nc3ccccc32)cc1 was run?
Answer: The growth was 81.5%.

Question: How did the growth turn out when COc1cc2nc(N3CCC[C@@H](NC4=CC(=O)c5ccccc5C4=O)C3)nc(N)c2cc1OC was run?
Answer: The growth was -47.4% (active).

Question: With O=C(Nc1ccc(Cl)cc1)c1cc(-c2ccc(F)cc2)c2sc(=O)[nH]c2n1 as the compound, how does the growth read?
Answer: Its growth is 23.6%.

Question: Cc1cc(C)c(S(=O)(=O)N2CCN(c3cc4c(cc3F)c(=O)c(C(=O)O)cn4C3CC3)CC2)c(C)c1 was tested. Which growth did it give?
Answer: The growth was 56.7%.

Question: For O=C(CCCn1c2c(sc3ccccc32)c(=O)n2nnc(-c3ccccc3)c12)NCCc1cnc[nH]1, which growth is on record?
Answer: Its growth is -48.9% (active).

Question: How did the growth turn out when COc1ccc2c(c1)NC(=O)CN2c1nc(NC2CC2)nc2ccccc12 was run?
Answer: The growth was 21.9%.

Question: Which growth does the source give for C=C1C(=O)O[C@H]2[C@H](O)[C@@H](C)CCC/C(C)=C/CC[C@@]3(C)O[C@@H]3C[C@@H]12 here?
Answer: The growth was 96.1%.

Question: How did the growth turn out when COc1ccc(/C=C/C(=O)c2cc(OC)c(OC)c(OC)c2)cc1OCc1cn(Cc2ccc(F)cc2)nn1 was run?
Answer: Its growth is 79.3%.

Question: For O=C(CCC(=O)OC1CCCC1)OC1CCCC1, which growth is on record?
Answer: The growth was 99.7%.

Question: With CCN(C(=O)c1cc2ncccc2[nH]1)[C@H]1CCC[C@@H](NCc2cccc(F)c2)C1 as the compound, how does the growth read?
Answer: Its growth is 102%.

Question: For CCCCCCCCCCCCCCCCC(Br)C(=O)O (stereo not drawn), which growth is on record?
Answer: Its growth is 112%.

Question: For COc1cc2nc(Cl)nc(NCCO)c2cc1OC, which growth is on record?
Answer: The growth was 110%.

Question: With CCOC(=O)C1=C(CSC(=S)N(C2CCCCC2)C2CCCCC2)N(C)C(=O)NC1c1ccccc1 (stereo not drawn) as the compound, how does the growth read?
Answer: The growth was 49%.

Question: With CC1=C(C#N)C(C)(C)C(C#N)=C(C)N1 as the compound, how does the growth read?
Answer: The growth was 100%.

system: SF-295 CNS; test: as above; conditions: 10 µM unless noted

Question: With CCOC(=O)[C@H](CSSc1ncnc2cc[nH]c12)NC(=O)[C@@H](C)c1ccc2cc(OC)ccc2c1 as the compound, how does the growth read?
Answer: Its growth is 16.7%.

Question: For CC(C)C[C@H](NC(=O)Cn1ccc(NCc2ccccc2)cc1=O)B(O)O, which growth is on record?
Answer: Its growth is 28.4%.

Question: How did the growth turn out when COc1ccc(C(=O)c2cc(OC)c(OC)c(OC)c2)cc1/C=C/C(=O)c1ccc(O)cc1 was run?
Answer: Its growth is 29.9%.

Question: Which growth does the source give for Cc1cccc(NC(=O)c2sc3nc4c(cc3c2N)CCC4)c1C here?
Answer: The growth was 4.77% (active).

Question: COc1cc(-c2cc(/C=C3\CCCCC3=O)[nH]n2)cc(OC)c1OC was tested. Which growth did it give?
Answer: The growth was 96.4%.

Question: How did the growth turn out when COc1cccc(C2CC(=O)Nc3c2c(C)nn3-c2nc3ccccc3[nH]2)c1OC (stereo not drawn) was run?
Answer: The growth was 7.64% (active).

Question: For CCNC(=O)C1CCCN1C(=O)C(CCCN=C(N)N)NC(=O)C(CC(C)C)NC(=O)C(CC(C)C)NC(=O)C(Cc1ccc(O)cc1)NC(=O)C(CO)NC(=O)C(Cc1c[nH]c2ccccc12)NC(=O)C(Cc1cnc[nH]1)NC(=O)C1CCC(=O)N1 (stereo not drawn), which growth is on record?
Answer: The growth was 122%.

Question: COc1ccc(-c2nc3sccn3c2-c2ccnc(NCCCNS(=O)(=O)c3ccc(F)cc3)n2)cc1 was tested. Which growth did it give?
Answer: The growth was 12.9%.

Question: How did the growth turn out when CCCCCC(=O)OCc1ccccc1 was run?
Answer: Its growth is 99.8%.

Question: For CN(C)c1nc(N)c(N=O)c(N)n1, which growth is on record?
Answer: The growth was 127%.

Question: For COc1ccc(Cn2cc(COc3cc(/C=C/C(=O)c4cc(OC)c(OC)c(OC)c4)ccc3OC)nn2)cc1, which growth is on record?
Answer: The growth was 32.2%.

Question: For CCOC(=O)C(Cc1ccccc1)n1c(O)c(C=Nc2ccc(C(=O)OCCN(CC)CC)cc2)sc1=O (stereo not drawn), which growth is on record?
Answer: Its growth is 104%.

Question: Which growth does the source give for COc1cc(Cn2c(SCC(=O)Nc3ccc(Cl)cc3)nc3ccccc3c2=O)cc(OC)c1OC here?
Answer: The growth was 62.2%.

Question: With Cc1ccc(S(=O)(=O)NCCCNc2nccc(-c3c(-c4ccccc4)nc4sccn34)n2)cc1 as the compound, how does the growth read?
Answer: The growth was 65.2%.

Question: How did the growth turn out when Cc1cc(-c2ccccc2)c(C)n1Cc1ccc(Cl)cc1 was run?
Answer: The growth was 39.7%.

Question: Which growth does the source give for CN(C)c1ccc(C2CC(c3ccccc3)=NN2/C=C2\SC(=O)NC2=O)cc1 (stereo not drawn) here?
Answer: Its growth is 98%.

Question: For C=C1C(=O)O[C@H]2[C@H]1CC/C(COC(=O)NCCc1ccc(OC)cc1)=C\CC[C@@]1(C)O[C@@H]21, which growth is on record?
Answer: Its growth is 80.3%.

Question: With O=C(CCCn1c(=O)c2sc3ccccc3c2n2nnc(-c3ccccc3)c12)NCCc1cnc[nH]1 as the compound, how does the growth read?
Answer: The growth was 8.37% (active).

Question: With O=C1c2ccccc2C(=O)c2c1oc1oc3c(c(=O)c21)c(=O)n(-c1ccccc1)c1ccccc31 as the compound, how does the growth read?
Answer: Its growth is 18.4%.

Question: For COc1ccc(Cn2c(SC)nc(=O)n(Cc3ccc(Cl)cc3)c2=O)cc1, which growth is on record?
Answer: Its growth is 59.7%.

Question: COc1cc(CNC(=O)CCSc2nc3ccccc3c(=O)n2Cc2cc(OC)c(OC)c(OC)c2)cc(OC)c1OC was tested. Which growth did it give?
Answer: The growth was 36.6%.

Question: How did the growth turn out when O=C(COc1ccccc1)N1N=C(c2ccc(Cl)cc2)CC1c1c[nH]c2ccccc12 (stereo not drawn) was run?
Answer: The growth was 92.1%.

Question: For CC(=O)n1cc([C@H]2CC[C@H](c3cn(C(C)=O)c4ccccc34)c3c2[nH]c2ccccc32)c2ccccc21, which growth is on record?
Answer: Its growth is 80%.

Question: With CCN(CC)CCCC(C)N=c1cc(Nc2cc(=NC(C)CCCN(CC)CC)c3cc(OC)ccc3o2)oc2ccc(OC)cc12 (stereo not drawn) as the compound, how does the growth read?
Answer: The growth was -9.83% (active).

Question: How did the growth turn out when CC1(C)OC2COC3(C(=O)O)OC(C)(C)OC3C2O1 (stereo not drawn) was run?
Answer: Its growth is 103%.

Question: How did the growth turn out when Cc1ccc(Cn2c(-c3nonc3N)nc3ccccc32)cc1 was run?
Answer: Its growth is 82.3%.

Question: How did the growth turn out when COc1cc2nc(N3CCC[C@@H](NC4=CC(=O)c5ccccc5C4=O)C3)nc(N)c2cc1OC was run?
Answer: Its growth is -89% (active).

Question: How did the growth turn out when O=C(Nc1ccc(Cl)cc1)c1cc(-c2ccc(F)cc2)c2sc(=O)[nH]c2n1 was run?
Answer: Its growth is 9.57% (active).

Question: With Cc1cc(C)c(S(=O)(=O)N2CCN(c3cc4c(cc3F)c(=O)c(C(=O)O)cn4C3CC3)CC2)c(C)c1 as the compound, how does the growth read?
Answer: The growth was 33.3%.

Question: For O=C(CCCn1c2c(sc3ccccc32)c(=O)n2nnc(-c3ccccc3)c12)NCCc1cnc[nH]1, which growth is on record?
Answer: Its growth is -42.6% (active).

Question: How did the growth turn out when COc1ccc2c(c1)NC(=O)CN2c1nc(NC2CC2)nc2ccccc12 was run?
Answer: The growth was 0.0109% (active).

Question: Which growth does the source give for C=C1C(=O)O[C@H]2[C@H](O)[C@@H](C)CCC/C(C)=C/CC[C@@]3(C)O[C@@H]3C[C@@H]12 here?
Answer: Its growth is 89.4%.

Question: For COc1ccc(/C=C/C(=O)c2cc(OC)c(OC)c(OC)c2)cc1OCc1cn(Cc2ccc(F)cc2)nn1, which growth is on record?
Answer: The growth was 68.4%.

Question: O=C(CCC(=O)OC1CCCC1)OC1CCCC1 was tested. Which growth did it give?
Answer: Its growth is 99.3%.

Question: With CCN(C(=O)c1cc2ncccc2[nH]1)[C@H]1CCC[C@@H](NCc2cccc(F)c2)C1 as the compound, how does the growth read?
Answer: The growth was 102%.

Question: For CCCCCCCCCCCCCCCCC(Br)C(=O)O (stereo not drawn), which growth is on record?
Answer: Its growth is 93.8%.

Question: With COc1cc2nc(Cl)nc(NCCO)c2cc1OC as the compound, how does the growth read?
Answer: Its growth is 103%.

Question: With CCOC(=O)C1=C(CSC(=S)N(C2CCCCC2)C2CCCCC2)N(C)C(=O)NC1c1ccccc1 (stereo not drawn) as the compound, how does the growth read?
Answer: The growth was 39.9%.

Question: CC1=C(C#N)C(C)(C)C(C#N)=C(C)N1 was tested. Which growth did it give?
Answer: The growth was 96.1%.
